Compound activity deposited in PubChem by Broad Institute.
Sampled rows, rich in hits. Any-hit rate of the full collection: about 0.53%.
Y pestis TopoI: blocks Yersinia pestis topoisomerase I activity. Y. pestis Topo-I cleavage product accumulation, plate reader. activity, % at 10 µM. 360,000 tested, 0.064% active. AID 504884; in the data active means activity above about 50%, passing the limit was not always enough
BioA inh: blocks M. tuberculosis BioA enzyme activity. inhibition, % at 9.99 µM. AID 602481. 360,000 tested, 0.096% active. purified M. tuberculosis BioA enzyme, plate reader; in the data active means inhibition above about 40%
TcdB inh: TcdB glycohydrolase inhibition; inhibition, % at 9.99 µM; TcdB glycohydrolase enzymatic assay, plate reader; P18177; 350,000 tested, 0.24% active; in the data active means inhibition above about 10%
PrP 5UTR inh: suppresses PrP 5' UTR mRNA reporter expression; cell-based PrP 5' UTR mRNA reporter, plate reader; inhibition, % (test concentration not listed); 340,000 tested, 0.35% active; in the data active means inhibition above about 52%; further: 0 = median of the neutral control wells
Starred values were filed as active, the others as inactive; x = not tested or not shown; ! = not active in a repeat.

SMILES | Y pestis TopoI | BioA inh | TcdB inh | PrP 5UTR inh
Cc1c(C(=O)c2ccccc2)c2ccccn2c1CCc1ccccn1 | 17 | x | 13* | -8
O=c1c2ccccc2[nH]c(=S)n1-c1cccnc1 | x | x | 1 | x
Cc1cc(SCC(=O)N/N=C/c2ccco2)nc2ccccc12 | 6 | x | 14* | -15
C[C@@H]1CCCCO[C@H](CN(C)Cc2ccc3c(c2)OCO3)[C@@H](C)CN([C@H](C)CO)C(=O)c2cc(NS(C)(=O)=O)ccc2O1 | x | 4 | -1 | x
CC1(C)CC(=O)C(C=Nc2ccc(N)cc2)=C(O)C1 | -1 | x | 13* | 5
Cc1ccc(C23CC4CC(CC(C(N)=O)(C4)C2)C3)cc1 | -6 | 0 | 0 | -54
CCN(CC)CCNc1ccc(C)c2sc3ccc(O)cc3c(=O)c12 | -42 | x | 29* | -13
Cc1noc(C)c1NC(=O)Nc1cccc2c1O[C@@H](CN(C)C(=O)NC(C)C)[C@@H](C)CN([C@@H](C)CO)C2=O | x | 0 | 0 | x
CC(C(=O)Nc1ccccc1Br)c1ccc([N+](=O)[O-])cc1 (configuration not stated) | -6 | 1 | 0 | 3
CC(Sc1nc(N)cc(=O)[nH]1)C(=O)NCC(=O)Nc1ccc(F)c(F)c1F (configuration not stated) | 3 | -2 | 11* | 1
COc1ccc(/C=C2/SC(=S)N(CCC(=O)O)C2=O)cc1 | 2 | -1 | x | 63*
Cc1cc(C(=O)NNc2ccc(Cl)cc2)no1 | -5 | 1 | x | -63
CCCC#Cc1ccc([C@@H]2[C@@H](CO)N3CCCCN(Cc4cccnc4)C[C@@H]23)cc1 | x | 6 | 0 | x
CCc1cc(/C(Cc2ccccn2)=N\O)c(O)cc1O | 2 | -2 | 15* | 2
Cc1cccc(S(=O)(=O)N2[C@@H]3CNC[C@H]2C3c2ccc(-c3cncnc3)cc2)c1 (some centres not stated) | x | x | 0 | x
COc1cccc(-c2ccc([C@H]3[C@@H](CO)N4C(=O)CN(C(=O)NC(C)C)C[C@@H]34)cc2)c1 | x | x | 0 | x
CSc1ccccc1NC(=O)COC(=O)c1ccccc1Cc1ccccc1 | 62* | x | x | -26
C=CCc1ccc(O)c(-c2ccc(O)c(CC=C)c2)c1 | -9 | 7 | 11* | -22
COc1ccc(NC(=O)N(C)C[C@H]2Oc3c(NC(=O)NC(C)C)cccc3C(=O)N([C@@H](C)CO)C[C@@H]2C)cc1 | x | -3 | -10 | x
O=C1NC(Cc2ccccc2)c2nc3ccc(F)cc3c(=O)n2-c2cc3ccccc3cc21 (configuration not stated) | 66* | -2 | -1 | x
CCOC(=O)c1nnn(-c2nonc2N)c1-c1ccc(F)cc1 | -2 | -1 | 12* | -10
O=C(C[C@@H]1C[C@H]2c3cc(NC(=O)c4cccnc4)ccc3O[C@H]2[C@H](CO)O1)NCC(F)(F)F | x | 18 | -1 | x
O=C(c1cnccn1)N1CC(=O)N2[C@H](CO)[C@H](c3ccc(C#CC4CCCC4)cc3)[C@H]2C1 | x | x | 1 | x
CO[C@@H](CN(C)C(=O)c1ccc2c(c1)OCO2)[C@@H](C)CN([C@@H](C)CO)S(=O)(=O)c1ccc(F)cc1 | x | -1 | 0 | x
COC(=O)c1ccc(OC(=O)c2ccc(OC)cc2)c(OC)c1 | 1 | x | 11* | 32
SMILES | Y pestis TopoI | BioA inh | TcdB inh | PrP 5UTR inh
CCN1/C(=C2\OC(=S)N(C)C2=O)C=Cc2ccccc21 | 6 | -2 | 11* | 22
CC[n+]1ccc(/C=C/c2ccc(N(C)C)cc2)c2ccccc21 | -38 | x | 15* | 20
COc1cc(/C=N/n2c(-c3cc(C)[nH]n3)n[nH]c2=S)ccc1O | 5 | x | 19* | -38
COc1ccc(CN(Cc2cccn2C)C(=O)c2cc3cc(OC)ccc3[nH]2)cc1 | 51* | 0 | 0 | -15
COc1cccc(NC(=O)N(C)C[C@@H]2Oc3ncc(/C=C/c4ccccc4)cc3C(=O)N([C@H](C)CO)C[C@@H]2C)c1 | x | -2 | x | x
CCOC(=O)c1sc(=S)[nH]c1C | 4 | x | 12* | -32
Cn1c(N)c(C(=O)CSc2nnc(N)s2)c(=O)n(C)c1=O | -2 | -1 | 0 | -4
COc1ccc2cc3c(nc2c1)OCC3 | 1 | -2 | 11* | -17
O=C(CCC(=O)N1CCSc2ccccc21)Nc1cccc(F)c1 | 7 | 0 | 10* | -6
CCOC(=O)CSC1=C(C#N)C(c2ccc(C)o2)CC(=O)N1 (configuration not stated) | -4 | 1 | 0 | 55*
CN(Cc1ccccc1)C(=O)c1ccc(NC(=O)Cc2ccc(NC(=O)C3CCCN(C(=O)C4CCCC4)C3)cc2)cc1 (configuration not stated) | 26 | 0 | 0 | -21
O=C(C[C@@H]1CC[C@H]2[C@@H](COC[C@H](O)CN2C(=O)Nc2ccc(Cl)cc2)O1)NCCc1ccncc1 | x | -1 | 0 | x
S=c1nc(-c2ccc(Cl)cc2)[nH][nH]1 | 4 | 0 | 12* | -15
O=C(C[C@@H]1CC[C@H]2[C@@H](COC[C@@H](O)CN2C(=O)c2cccnc2)O1)NC1Cc2ccccc2C1 | x | 0 | -1 | x
Cc1cccc(NC(=O)CCNS(=O)(=O)c2cccc3nonc23)c1C | 0 | x | 1 | -6
CC(C)c1cn(CC[C@@H]2CC[C@H](NC(=O)c3cccc(F)c3)[C@@H](CO)O2)nn1 | x | 5 | 1 | x
C=CC[C@@H](CC/C=C/C=C/CC/C=C\[C@@H]1CSC([C@@H]2C[C@@H]2C)=N1)OC | 35 | 0 | x | 56*
C[C@@H]1CN([C@@H](C)CO)C(=O)c2cc(-c3ccc(F)cc3)cnc2O[C@@H]1CN(C)C(=O)C1CCC1 | x | x | -1 | x
CCCCSc1ccc2nc(-c3ccc(C#N)cc3)cn2c1 | 9 | 0 | x | -65
S=C(NCCc1ccccc1)Nc1ncccn1 | 3 | 0 | 11* | -50
O=C(O)c1cc(S(=O)(=O)Nc2ccc3cn[nH]c3c2)ccc1Cl | 7 | 0 | 10* | -12
COc1ccc(C2CC(=O)Oc3cc(OC)c(OC)c(OC)c32)cc1 (configuration not stated) | -2 | 1 | 1 | -11
O=C(NCC[C@@H]1CC[C@H](NS(=O)(=O)c2cccc(Cl)c2)[C@H](CO)O1)c1cnccn1 | x | -1 | -2 | x
NS(=O)(=O)c1ccc(CCNC(=O)c2ccc(CS(=O)(=O)c3ccc(Br)cc3)o2)cc1 | 8 | 0 | 12* | -18
CSc1ccc(-c2nc3cnccn3c2Nc2ccc3c(c2)OCO3)cc1 | 4 | 61* | x | -1
SMILES | Y pestis TopoI | BioA inh | TcdB inh | PrP 5UTR inh
Cc1ccc(S(=O)(=O)Nc2ccc3c(c2)CC(=O)N([C@@H](C)CO)C[C@@H](C)[C@H](CN(C)S(=O)(=O)c2cccs2)O3)cc1 | x | 1 | -20 | x
CC(=O)C1=CN(CC2CCCCC2)CCC1=O | 3 | -1 | 0 | -17
CCOC(=O)C1CCN(Cc2cccc(Oc3ccccc3)c2)CC1 | 66* | -1 | 0 | -59
O=C1Nc2ccccc2C1=Nc1ccccc1-c1ccccc1 | 7 | x | 10* | -53
O=C(N/N=C/c1cccc(OC(=O)c2ccccc2Cl)c1)c1cccnc1 | 20 | 50* | 0 | 3
COCCNc1oc(/C=C/c2ccccc2)nc1C#N | 5 | x | 12* | -106
COc1cccc(/C=C(/C(=O)OCC(=O)NC2CCCC(C)C2C)c2ccccc2)c1 (configuration not stated) | 60* | x | x | -17
COCC(=O)N(C)C[C@@H]1Oc2ncc(C#C[C@@H](C)O)cc2C(=O)N([C@@H](C)CO)C[C@H]1C | x | -1 | 0 | x
CC(=O)c1cccc(OCC(=O)c2cc(C)n(-c3cc(C)on3)c2C)c1 | 20 | 11 | 16* | -11
O=C(Cc1coc2cc(O)ccc12)NNC(=O)c1cccs1 | -1 | -2 | 19* | -7
